About 83,000 compounds went through this panel and 20% of them were active in at least one assay; those are over-represented in the sample as a whole.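 Growth was measured after 48 h exposure to one concentration of compound in 96-well plates. Values under 10 count as active.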 Unmarked numbers belong to inactive results. Active and inactive are the calls of the source.
system: MDA-MB-468 breast; assay: NCI-60 one-dose screen, 48 h (100 = growth as untreated, 0 = no growth, -100 = all killed); details: 10 µM unless noted

Row | SMILES | growth
1 | NS(=O)(=O)c1ccc(N2Cc3cc(Cl)ccc3OC3=C2C(=O)N(CC2CCCCC2)C3=O)cc1 | -81.1% (active)
2 | Cc1n[nH]c(C)c1-c1c(C)n[nH]c1C | -0.751% (active)
3 | COc1ccc(-c2c3c(N)nc(-c4ccncc4)nc3nc3c2c(C)nn3-c2ccccc2)cc1 | 72.7%
4 | Brc1cccc(-c2nc(-c3ccc4c(c3)OCCO4)co2)c1 | 34.9% [25 µM]
5 | COc1cc2nc(-c3ccc(Cl)cc3)cc(OCCCN3CCC(O)CC3)c2cc1OC | 52.9%

Source: PubChem BioAssay (NCI)
